Measured values reported in PubChem BioAssay.
“And” between values parts separate entries of the source, which are not always exact repeats. Equal values may be shown once. The source made the active and inactive calls. Cut-off read from the data, not from the text of the source, unless noted: active = inhibition above about 80%; inactive = the rest.

Experiments:
[1] = RCMB18 cell growth, single agent and combined, cisplatin and BGB IC40 combos (AID 1671462); conditions: RCMB18 medulloblastoma cells, stronger effect = higher value;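 note: cells exposed to compound for four days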
[2] = CRL1545 cell growth, single agent and combined, cisplatin and BGB IC20 combos (AID 1671464); conditions: CRL1545 osteosarcoma cells, stronger effect = higher value;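 note: cells exposed to compound for 96 hours before readout; 0% = vehicle DMSO and 100% = high DMSO killing control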
[3] = growth inhibition, single agent or in combination, cell-based, chromothripsis tumors, cisplatin or BGB combos (AID 1671449); conditions: LFS_MB_P medulloblastoma cells;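 note: cells exposed for 96 hours; 0% = vehicle DMSO and 100% = killing by high DMSO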
[4] = growth inhibition, single agent and combos, cell-based, chromothripsis tumors, cisplatin or BGB combos (AID 1671450); conditions: HDN33 neuroblastoma cells, stronger effect = higher value;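 note: cells exposed to compound for four days; 0% = vehicle DMSO and 100% = cell killing by high DMSO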
[5] = growth inhibition, single agents and combos, ICB984, cell-based, cisplatin or BGB combos, synergistic combos for chromothripsis tumors (AID 1671451; call rule not given here;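 note: cells exposed for 96 hours before readout; 0% = vehicle DMSO and 100% = killing by high DMSO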); conditions: ICB984 medulloblastoma cells, drug combinations, stronger effect = higher value
[6] = growth inhibition, single agents and combos, LFS_MB_1R, cell-based, cisplatin or BGB combos, synergistic combos for chromothripsis tumors (AID 1671452); conditions: LFS_MB_1R medulloblastoma cells, stronger effect = higher value;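 note: cells exposed for 96 hours before readout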
[7] = growth inhibition, single agents and combos, HTB85, cell-based, BGB or cisplatin IC20 combos, synergistic combos for chromothripsis tumors (AID 1671453); conditions: HTB85 osteosarcoma cells, drug combinations, stronger effect = higher value;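 note: cells exposed for 96 hours before readout; 0% = vehicle DMSO and 100% = high DMSO killing control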
[8] = growth inhibition, single agents and combos, CRL2098, cell-based, BGB or cisplatin IC20 combos, synergistic combos for chromothripsis tumors (AID 1671454); conditions: CRL2098 osteosarcoma cells, drug combinations, stronger effect = higher value;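 note: cells exposed for 96 h before readout; 0% = vehicle DMSO and 100% = killing by high DMSO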
[9] = growth inhibition, single agents and combos, HD-MB03, cell-based, BGB or cisplatin IC20 combos, synergistic combos for chromothripsis tumors (AID 1671455; in the data active = inhibition above about 83%;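 note: 0% = vehicle DMSO and 100% = high DMSO as cytotoxic control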); conditions: HD-MB03 medulloblastoma cells, stronger effect = higher value
[10] = growth inhibition, single agents and combos, UWB1.289, cell-based, BGB or cisplatin combos, synergistic combos for chromothripsis tumors (AID 1671456); conditions: UWB1.289 ovarian carcinoma cells, stronger effect = higher value;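 note: cells exposed to compound for four days; 0% = vehicle DMSO and 100% = killing by high DMSO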
[11] = growth inhibition, single agents and combos, LFS_MB_2R, cell-based, cisplatin combos, synergistic combos for chromothripsis tumors (AID 1671457); conditions: LFS_MB_2R medulloblastoma cells, stronger effect = higher value;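 note: cells exposed to compound for four days before readout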
[12] = growth inhibition, MDA-MB-436, cell-based, BGB or cisplatin combos, synergistic combos for chromothripsis tumors (AID 1671458; call rule not given here;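 note: cells exposed for 96 hours; 0% = vehicle DMSO and 100% = killing by high DMSO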); conditions: MDA-MB-436 breast carcinoma growth inhibition, drug combinations, stronger effect = higher value
[13] = UWB1.289_BRCA1 ovarian cancer growth, cell-based, BGB or cisplatin combinations (AID 1671459); conditions: UWB1.289 BRCA1 ovarian carcinoma, drug combinations, stronger effect = higher value
[14] = drug combination toxicity in non-malignant astrocytes – cell-based, BGB or cisplatin IC20 combos, cytotoxicity control for chromothriptic childhood tumor combination screen (AID 1671460); conditions: Human astrocytes, viability inhibition, drug combinations, at 0.5 µM, stronger effect = higher value;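 note: cells exposed to compounds for 96 hours before viability readout; 0% = vehicle and 100% = killing control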
[15] = BT084 cell growth, single and combined drugs, ICGC_MB145, cisplatin and BGB IC40 combos (AID 1671461); conditions: BT084 medulloblastoma cells, drug combinations, stronger effect = higher value;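 note: cells exposed to drugs for 96 hours; 0% = vehicle DMSO and 100% = high DMSO full killing control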
[16] = measured here: BGB IC40 combination, at 0.05 µM
[17] = measured here: combination with cisplatin, at 0.5 µM
[18] = measured here: with BGB IC20 combination, at 0.5 µM
[19] = measured here: with cisplatin IC20 combination, at 0.5 µM
[20] = measured here: combination with BGB IC40, at 0.05 µM
[21] = measured here: combination with cisplatin, at 5 µM

Work on `C=C(NC(=O)C(=C)NC(=O)c1csc(C2=NC3c4csc(n4)C4NC(=O)c5csc(n5)C(C(C)(O)C(C)O)NC(=O)C5CSC(=N5)/C(=C/C)NC(=O)C(C(C)O)NC(=O)c5csc(n5)C3(CC2)NC(=O)C(C)NC(=O)C(=C)NC(=O)C(C)NC(=O)C(C(C)CC)NC2C=Cc3c(C(C)O)cc(nc3C2O)C(=O)OC4C)n1)C(N)=O` (stereo unspecified) yielded an inhibition [1, 16] of -17.4%, an inhibition [1, 17] of -6.48% and an inhibition ([1]; single agent, at 5 µM) of 90.8%. The inhibition ([2]; at 0.5 µM) was 53.8% (inactive), the inhibition [2, 18] was 53.1% and the inhibition [2, 19] was 53.1%. For the same compound, the inhibition ([2]; single agent, at 0.05 µM) was -28.1% and the inhibition ([2]; single agent, at 5 µM) was 100%.
In the case of `CNc1cc(-c2cccc(Cl)c2Cl)nc(N)n1`, the inhibition ([3]; at 0.5 µM, stronger effect = higher value) is reported as -8.18% (inactive) and -26.7% (inactive), the inhibition ([3]; measured here: combination with BGB IC20, at 0.005 µM) is reported as 12.7% and 6.36% and the inhibition ([3]; measured here: combination with BGB IC40, at 0.005 µM) is reported as -26.9% and -34.5%. The inhibition [3, 20] was -17.6% and -7.49%, the inhibition ([3]; measured here: combination with cisplatin, at 0.5 µM, stronger effect = higher value) was -22.4% and -20% and the inhibition ([3]; measured here: combination with cisplatin, at 5 µM, stronger effect = higher value) was -7.76% and -6.35%. The inhibition ([4]; BGB combo, at 5 µM) was 48.2% and 55.5%, the inhibition ([4]; at 0.5 µM) was -17.8% (inactive) and -6.13% (inactive) and the inhibition ([4]; cisplatin combo, at 5 µM) was 48.9% and 48.7%. For the same compound, the inhibition [4, 18] was -27.7% and -11%, the inhibition [4, 19] was -24.8% and -0.815% and the inhibition ([4]; single agent, at 5 µM) was 76.2% and 85.6%. For the same compound, the inhibition ([5]; BGB IC20 combo, at 0.005 µM) was -21.8% and -29.5%, the inhibition ([5]; BGB IC40 combo, at 0.005 µM) was -56.1% and -31.8% and the inhibition ([5]; BGB IC40 combo, at 0.05 µM) was -22.7% and -34.1%. The inhibition ([5]; at 0.5 µM) was -44.2% (inactive) and -25.3% (inactive), the inhibition ([5]; cisplatin combo, at 0.05 µM) was -27.5% and -41.1% and the inhibition ([5]; cisplatin combo, at 0.5 µM) was -72.1% and -45.6%. The inhibition ([5]; cisplatin combo, at 5 µM) was -47.7% and -22.7%, the inhibition ([5]; measured here: 5 uM single agent, at 5 µM) was -10.2% and -10.7% and the inhibition ([6]; at 0.5 µM) was -34.6% (inactive) and -4.83% (inactive). For the same compound, the inhibition [6, 20] was -68.3% and -4.85%, the inhibition [6, 17] was -61.7% and -26.6% and the inhibition [6, 21] was -37.7% and -6.6%. For the same compound, the inhibition ([7]; at 0.5 µM) was -10% (inactive) and -11.4% (inactive), the inhibition ([7]; measured here: with BGB IC20, at 0.5 µM) was -16.2% and -6.99% and the inhibition ([7]; measured here: with BGB IC20, at 5 µM) was 35.9% and 44.4%. For the same compound, the inhibition ([7]; measured here: with cisplatin IC20, at 0.5 µM) was -19.3% and -24.6%, the inhibition ([7]; measured here: with cisplatin IC20, at 5 µM) was 46.5% and 52.3% and the inhibition ([7]; single agent, at 5 µM) was 86.8% and 87.8%. For the same compound, the inhibition ([8]; at 0.5 µM) was -44.3% (inactive) and -58.9% (inactive), the inhibition ([8]; measured here: combination with BGB at IC20, at 0.5 µM) was -56.3% and -39.2% and the inhibition ([8]; measured here: combination with cisplatin at IC20, at 0.5 µM) was -66.3% and -96.2%. For the same compound, the inhibition ([9]; at 0.5 µM) was 7.62% (inactive) and 7.36% (inactive), the inhibition ([9]; measured here: combo with BGB at IC20, at 0.5 µM) was 6.39% and 25.3% and the inhibition ([9]; measured here: combo with cisplatin at IC20, at 0.5 µM) was 10.3% and -5.76%. The inhibition ([10]; at 0.5 µM) was -17.7% (inactive) and -11.8% (inactive), the inhibition ([10]; measured here: inhibition with BGB combination, at 0.05 µM) was -38.9% and -10.5% and the inhibition ([10]; measured here: inhibition with cisplatin combination, at 0.05 µM) was -22.8% and -21.6%. The inhibition ([11]; at 0.5 µM) was -20.6% (inactive) and -7.54% (inactive), the inhibition [11, 17] was -10.7% and -19.4% and the inhibition [11, 21] was -1.17% and -0.403%. For the same compound, the inhibition ([12]; at 0.5 µM) was -4.77% (inactive) and 5.99% (inactive), the inhibition ([12]; measured here: BGB combination, at 0.5 µM) was -12.3% and -2.46% and the inhibition ([12]; measured here: BGB combination, at 5 µM) was 12% and 36.8%. The inhibition ([12]; measured here: cisplatin combination, at 0.5 µM) was -5.91% and 6.1%, the inhibition ([12]; measured here: cisplatin combination, at 5 µM) was 53.8% and 59% and the inhibition ([13]; BGB combination, concentration series, at 5 µM) was 25.6% and 35%. For the same compound, the inhibition ([13]; at 0.5 µM) was -10.5% (inactive) and -13.3% (inactive), the inhibition ([13]; cisplatin combination, concentration series, at 5 µM) was 31% and 30.9% and the inhibition [14] was -0.46% (inactive) and -4.98% (inactive). For the same compound, the inhibition ([14]; measured here: combo with BGB IC20) was -4.03% and -6.91%, the inhibition ([14]; measured here: combo with cisplatin IC20) was 5.16% and -6.91% and the inhibition ([15]; at 0.5 µM) was -12.1% (inactive) and 5.54% (inactive). The inhibition ([15]; cisplatin combination, at 0.5 µM) was -10.6% and -1.11%, the inhibition ([15]; cisplatin combination, at 5 µM) was 8.87% and -169% and the inhibition ([15]; measured here: BGB IC40 combination 0.05 uM, at 0.05 µM) was 37% and -7.52%. The inhibition ([15]; single agent, at 5 µM) was 37.7% and 19.1%, the inhibition ([1]; at 0.5 µM) was -17.1% (inactive) and -8.27% (inactive) and the inhibition ([1]; cisplatin combo, at 5 µM) was -4.48% and -9.87%. The inhibition [1, 16] was -4.59% and 4.5%, the inhibition [1, 17] was -16.3% and -34.1% and the inhibition ([1]; single agent, at 5 µM) was -7.05% and 22%. For the same compound, the inhibition ([2]; at 0.5 µM) was -60.9% (inactive) and -11.4% (inactive), the inhibition [2, 18] was -68.8% and -40.3% and the inhibition [2, 19] was -56.9% and 1.42%. The inhibition ([2]; single agent, at 0.05 µM) was -40.9% and -9.94% and the inhibition ([2]; single agent, at 5 µM) was 58.9% and 60.8%.
